Molecules are shown by their SMILES. Activity calls are given as the source filed them. Rule for the calls: active = hit-call score of the fitted dose curve at least 0.9, where 1 is the maximum; inactive = score below 0.9.

Read-out in one experiment: Protein phosphatase 2A (PPP2R4), PTPA (gene 5524)
The experiment can be described thus: LTEA_HepaRG_PPP2R4: Life Technologies and Expression Analysis (LTEA) Assay for Protein phosphatase 2A (PPP2R4) using HepaRG (AID 2283522). Particulars: mRNA level, 48 h; actives raise or lower the signal. An outline of the steps: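 Expression was quantified by Fluidigm qRT-PCR normalised to three housekeeping genes after 48 h treatment. Human HepaRG cells received an 8-point series from 100 µM downward by half-logs, in duplicate with 0.5% DMSO vehicle and 1 mM phenobarbital as induction control.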
With `COCCOCCO`, the compound was called inactive.
In the case of `Nc1cc2c3c(c1)C(c1ccccc1)=N[C@@H](NC(=O)c1cccnc1)C(=O)N3CC2`, the result was inactive.
In the case of `CCNc1nc(Cl)nc(NC(C)(C)C)n1`, the outcome was inactive.
Still for that read-out and setting: the result for `CC(Cl)(Cl)C(=O)O` reads “inactive”; that for `Cc1cccc(N)c1`, “inactive”.
For `CC(Cc1ccc(OCC(=O)O)cc1)NCC(O)c1csc(C(F)(F)F)n1` (stereo not given), the compound was called inactive.
`CSC(C)(C)C=NO`: the call was inactive.
As for `Cc1ccc(N)cc1N`, the compound was called inactive.
In the case of `CCOS(=O)(=O)OCC`, the result was inactive.
Regarding `CCCCN(CCCC)SN(C)C(=O)Oc1cccc2c1OC(C)(C)C2`, the call was inactive.
Take `CCOC(=O)c1ccccc1C(=O)OCC`: the call was inactive.
The same measure, in the same setting: the result for `CCCCc1ccccc1` reads “inactive”.
In the case of `c1nc[nH]n1`, the outcome was inactive.
Turning to `O=P(Oc1ccccc1)(Oc1ccccc1)Oc1ccccc1`, the compound was called inactive.
The same measure, in the same setting: the result for `ClC(Cl)c1ccccc1` reads “inactive”.
Turning to `Cc1ccc([N+](=O)[O-])cc1C`, the result was inactive.
On the same count and under the same terms, the value for `O=[N+]([O-])c1ccccc1` was “inactive”; that for `CN(C)C(=O)Cl` was “inactive”; that for `O=P1(N(CCCl)CCCl)NCCCO1` (stereo not given) was “inactive”.
As to `[N-]=[N+]=[N-]`, the call was inactive.
Take `Nc1ccc(Cl)cc1`: the compound was classed as inactive.
`CCC(C)(C)c1ccc(O)cc1`: the call was inactive.
As to `c1cc2c3c(cccc3c1)CC2`, the compound was classed as inactive.
For the compound `O=C(O)C1C(C(=O)O)C2(Cl)C(Cl)=C(Cl)C1(Cl)C2(Cl)Cl` (stereo not given), the result was inactive.
For `CCOP(=S)(OCC)SCSCC`, the outcome was inactive.
As for `c1ccc2c(c1)Nc1ccccc1S2`, the compound was classed as inactive.
In the case of `O=[N+]([O-])c1ccc(Cl)c(Cl)c1`, the outcome was inactive.
With `CCCCCCCc1ccc(O)cc1`, the compound was called inactive.
Same read-out and setting: the result for `CCCCN(CCCC)N=O` reads “inactive”.
In the case of `CCCN(CCC)c1c([N+](=O)[O-])cc(C(C)C)cc1[N+](=O)[O-]`, the result was inactive.

Read-out in a further experiment: Phosphatase and tensin (PTEN), PTEN (gene 5728)
Put plainly: LTEA_HepaRG_PTEN: Life Technologies and Expression Analysis (LTEA) Assay for Phosphatase and tensin (PTEN) using HepaRG (AID 2283523). The note with it: mRNA level, 48 h; actives raise or lower the signal. An outline of the steps: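 Expression of PTEN is quantified in the human liver line HepaRG following two days of dosing (top concentration 100 uM, half-log dilutions, 0.5% DMSO). Values derive from bidirectional curve fitting relative to DMSO controls.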
Turning to `COCCOCCO`, the result was inactive.
In the case of `Nc1cc2c3c(c1)C(c1ccccc1)=N[C@@H](NC(=O)c1cccnc1)C(=O)N3CC2`, the result was inactive.
As for `CCNc1nc(Cl)nc(NC(C)(C)C)n1`, the compound was called inactive.
The same measure, in the same setting: the result for `CC(Cl)(Cl)C(=O)O` reads “inactive”; that for `Cc1cccc(N)c1`, “inactive”; that for `CC(Cc1ccc(OCC(=O)O)cc1)NCC(O)c1csc(C(F)(F)F)n1` (stereo not given), “inactive”.
Take `CSC(C)(C)C=NO`: the call was inactive.
Consider `Cc1ccc(N)cc1N`, for which the call was inactive.
Take `CCOS(=O)(=O)OCC`: the compound was classed as inactive.
For `CCCCN(CCCC)SN(C)C(=O)Oc1cccc2c1OC(C)(C)C2`, the outcome was inactive.
With `CCOC(=O)c1ccccc1C(=O)OCC`, the compound was called inactive.
The same measure, in the same setting: the value for `CCCCc1ccccc1` was “inactive”; that for `c1nc[nH]n1` was “inactive”; that for `O=P(Oc1ccccc1)(Oc1ccccc1)Oc1ccccc1` was “inactive”.
The same measure, in the same setting: the value for `ClC(Cl)c1ccccc1` was “inactive”.
The same measure, in the same setting: the result for `Cc1ccc([N+](=O)[O-])cc1C` reads “inactive”.
On to `O=[N+]([O-])c1ccccc1`, for which the compound was called inactive.
As for `CN(C)C(=O)Cl`, the compound was called inactive.
As for `O=P1(N(CCCl)CCCl)NCCCO1` (stereo not given), the outcome was inactive.
On to `[N-]=[N+]=[N-]`, for which the result was inactive.
For `Nc1ccc(Cl)cc1`, the call was inactive.
On the same count and under the same terms, the result for `CCC(C)(C)c1ccc(O)cc1` reads “inactive”; that for `c1cc2c3c(cccc3c1)CC2`, “inactive”; that for `O=C(O)C1C(C(=O)O)C2(Cl)C(Cl)=C(Cl)C1(Cl)C2(Cl)Cl` (stereo not given), “inactive”.
Regarding `CCOP(=S)(OCC)SCSCC`, the compound was classed as inactive.
`c1ccc2c(c1)Nc1ccccc1S2`: the result was inactive.
Take `O=[N+]([O-])c1ccc(Cl)c(Cl)c1`: the compound was classed as inactive.
The same measure, in the same setting: the value for `CCCCCCCc1ccc(O)cc1` was “inactive”; that for `CCCCN(CCCC)N=O` was “inactive”.
As for `CCCN(CCC)c1c([N+](=O)[O-])cc(C(C)C)cc1[N+](=O)[O-]`, the compound was classed as inactive.

The values above are taken from PubChem BioAssay (EPA / NIEHS).
